Active and inactive are the calls of the source. How the source made its calls: active means hit-call score of the fitted dose curve at least 0.9, where 1 is the maximum; inactive means score below 0.9.
Assays:
[1] = read-out: Macrophage colony-stimulating factor (MCSF), CSF1 (gene 1435); assay: BSK_hDFCGF_MCSF: BioMAP Diversity Plus: hDFCGF Assay for Macrophage colony-stimulating factor (MCSF) Biomarker Activity (AID 2283060); conditions: primary human foreskin fibroblasts; actives raise or lower the signal
In short: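 Human foreskin fibroblast primary cultures; M-CSF measured by ELISA 24 hours after chemical dosing. Bidirectional fitting relative to DMSO, with overt cytotoxicity tracked by parallel SRB total-protein staining (0.1% SRB, 10% TCA fixation, 560 nm).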

[2] = BSK_hDFCGF_SRB: Viability Assessment in the BioMAP Diversity Plus: hDFCGF Assay (AID 2283061); conditions: primary human foreskin fibroblasts;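 further: cells exposed to compound for 24 h before the read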
In short: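 Human foreskin fibroblasts in 96-well plates were treated 24 h. Total protein was measured by 0.1% SRB staining after 10% TCA fixation, read at 560 nm. Data were fitted bidirectionally against DMSO.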

[3] = read-out: TIMP metallopeptidase inhibitor 1 (TIMP1), TIMP1 (gene 7076); assay: BSK_hDFCGF_TIMP1: BioMAP Diversity Plus: hDFCGF Assay for TIMP metallopeptidase inhibitor 1 (TIMP1) Biomarker Activity (AID 2283062); conditions: primary human foreskin fibroblasts; actives raise or lower the signal
In short: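 Human foreskin fibroblast primary cultures dosed for 24 h; secreted/surface TIMP-1 quantified by ELISA. Bidirectional curve fitting against DMSO baseline; cytotoxicity tracked in parallel cultures by SRB total-protein staining.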

[4] = read-out: Monokine induced gamma interferon (MIG), CXCL9 (gene 4283); assay: BSK_hDFCGF_MIG: BioMAP Diversity Plus: hDFCGF Assay for Monokine induced gamma interferon (MIG) Biomarker Activity (AID 2283063); conditions: primary human foreskin fibroblasts; actives raise or lower the signal
In short: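 MIG/CXCL9 measured by ELISA 24 h after dosing primary human skin fibroblasts. Activity fitted in both directions against DMSO controls. Cytotoxicity was checked in parallel cultures by SRB staining read at 560 nm.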

[5] = read-out: Matrix Metallopeptidase 1 (MMP1), MMP1 (gene 4312); assay: BSK_hDFCGF_MMP1: BioMAP Diversity Plus: hDFCGF Assay for Matrix Metallopeptidase 1 (MMP1) Biomarker Activity (AID 2283064); conditions: primary human foreskin fibroblasts; actives raise or lower the signal
In short: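 ELISA read-out of MMP1 from human foreskin fibroblasts (primary skin cells), 24 h post-dose. Gain or loss of signal was fitted bidirectionally versus DMSO negative control; cytotoxicity was checked by SRB in parallel cultures.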

[6] = read-out: Vascular cell adhesion molecule 1 (VCAM1), VCAM1 (gene 7412); assay: BSK_hDFCGF_VCAM1: BioMAP Diversity Plus: hDFCGF Assay for Vascular cell adhesion molecule 1 (VCAM1) Biomarker Activity (AID 2283065); conditions: primary human foreskin fibroblasts; actives raise or lower the signal;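 on AC50: VCAM-1 protein level quantified by ELISA after 24 h chemical exposure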
In short: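 Human foreskin fibroblast primary cells dosed with chemical, VCAM-1 measured by ELISA at 24 h. Bidirectional curve fitting relative to DMSO as negative control/baseline.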

[7] = read-out: Plasminogen activator inhibitor-1 (PAI1), SERPINE1 (gene 5054); assay: BSK_hDFCGF_PAI1: BioMAP Diversity Plus: hDFCGF Assay for Plasminogen activator inhibitor-1 (PAI1) Biomarker Activity (AID 2283066); conditions: primary human foreskin fibroblasts; actives raise or lower the signal
In short: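 Fibroblasts from human foreskin were treated with test chemical. After 24 h, PAI-1 was measured by ELISA. Activity was fitted in both directions relative to DMSO.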

[8] = read-out: Intercellular Adhesion Molecule 1 (ICAM1), ICAM1 (gene 3383); assay: BSK_KF3CT_ICAM1: BioMAP Diversity Plus: KF3CT Assay for Intercellular Adhesion Molecule 1 (ICAM1) Biomarker Activity (AID 2283067); conditions: primary human keratinocytes with fibroblasts; actives raise or lower the signal
In short: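 Human keratinocyte–foreskin fibroblast co-culture was treated for 24 h. Cell-surface ICAM-1 was quantified by ELISA, fitted bidirectionally relative to DMSO. Cytotoxicity was checked in parallel cultures by SRB total-protein staining.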

[9] = read-out: Interferon-gamma inducible Protein 10 (IP10), CXCL10 (gene 3627); assay: BSK_KF3CT_IP10: BioMAP Diversity Plus: KF3CT Assay for Interferon-gamma inducible Protein 10 (IP10) Biomarker Activity (AID 2283068); conditions: primary human keratinocytes with fibroblasts; actives raise or lower the signal
In short: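 Signal is secreted/surface IP-10 by ELISA in a human primary skin co-culture of keratinocytes and foreskin fibroblasts, taken 24 h post-dosing; DMSO served as negative control.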

[10] = BSK_KF3CT_SRB: Viability Assessment in the BioMAP Diversity Plus: KF3CT Assay (AID 2283069); conditions: primary human keratinocytes with fibroblasts;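 further: total protein by sulforhodamine B staining as a cytotoxicity measure; read 24 h after compound addition; fitted for both signal gain and loss against DMSO baseline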
In short: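 SRB read-out at 560 nm (0.1% stain, TCA-fixed cells) gauges overt cytotoxicity in a human skin keratinocyte–fibroblast co-culture 24 h post-dosing. Signal change was fitted bidirectionally relative to DMSO control.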

Measured: AC50

O=C(O)CCCCC(=O)O
not listed: [10]
inactive: all other assays above

Cc1nc(-c2ccc3c(c2)CCN(CCC2CCC(NC(=O)/C=C/c4ccc(F)cc4)CC2)CC3)no1 (centres undefined)
not listed: [10]
inactive: all other assays above

CNC(=O)[C@H]1O[C@@H](n2cnc3c(NCc4cc(Cl)ccc4OCc4cc(C)no4)ncnc32)[C@H](O)[C@@H]1N
inactive: all assays above

CCCCCCOCCO
inactive: all assays above

CCCc1cc(=O)[nH]c(=S)[nH]1
not listed: [10]
inactive: all other assays above

CC(=O)Oc1ccccc1C(=O)O
inactive: all assays above

C[C@]12C=CC(=O)C=C1CC[C@@H]1[C@@H]2C(=O)C[C@@]2(C)[C@H]1CC[C@]2(O)C(=O)CO
not listed: [10]
inactive: all other assays above

CN1CCCC1=O
not listed: [10]
inactive: all other assays above

CCOC(=O)C(C)(C)Oc1ccc(Cl)cc1
inactive: all assays above

COc1cc(-c2nc(NC(=O)c3cc4cc(C)cc(C)c4n3CC(=O)O)sc2CCC2CCCCC2)c(OC)cc1Cl
active: [1] 420 nM | [2] 771 nM | [3] 480 nM | [4] 1620 nM | [5] 471 nM | [6] 317 nM | [7] 442 nM | [8] 3230 nM | [9] 1550 nM

Source: PubChem BioAssay (EPA / NIEHS)
